# Screens from PubChem.
# An excerpt weighted towards active compounds, which were near 21% of everything screened.
# Cycloheximide cs – Cycloheximide Counterscreen for Small Molecule Inhibitors of Shiga Toxin | 12% of 300,000 active | max response, % | cell reporter, cycloheximide protein synthesis inhibition counterscreen; in the data active means max response mostly above about 13%, no sharp cut-off; inactive means mostly below about 14%; further: read at 38.3 µM for the half of the compounds with a filed dose; 0% is about no effect
# Pf growth 48h – Primary qHTS for delayed death inhibitors of the malarial parasite plastid, 48 hour incubation; Potency, µM (series often up to 28.7 µM), for the others: at the top dose activity change, negative = inhibition, most hits filed as inhibitors; AID 504832, 2011; 5.9% of 310,000 active; P. falciparum luciferase growth in erythrocytes, 48 h; further: potency means the concentration at half of the fitted maximal effect; on the % scale 0 is the no-effect control and ±100 the full control effect
#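 Read-out is firefly luciferase luminescence from an integrated reporter in P. falciparum, so falling signal marks reduced parasite growth. Infected erythrocytes were at 2% hematocrit and 0.1% parasitemia (final) in Albumax-supplemented RPMI 1640.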
# NS1 function inh – qHTS Assay for Inhibitors of Influenza NS1 Protein Function | Potency, µM (doses to about 46.1 µM), without a hit: at the top dose activity, positive = more growth | 0.4% of 270,000 active; calls by dose curve; further: potency means the concentration at half of the fitted maximal effect; actives are rising curves; nearly all actives have a fitted effect of over 50% in size
#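 In this qHTS, NS1 from influenza A is expressed in budding yeast, where it slows growth. Cells are switched from glucose to 2% galactose medium (pH 6.0, -URA), treated with compound, and growth recovery is read at OD600.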
# Pf growth 96h – Primary qHTS for delayed death inhibitors of the malarial parasite plastid, 96 hour incubation; P. falciparum luciferase reporter growth, 96 h; Potency, µM (highest dose often 28.7 µM), inactives show top-dose activity change, negative = inhibition, usual class: inhibitors; 6.9% of 320,000 active; further: potency means the concentration at half of the fitted maximal effect; on the % scale 0 is the no-effect control and ±100 the full control effect
#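 Luminescence readout: decreased luciferase signal marks inhibited growth of reporter-expressing P. falciparum in infected red cells (2% hematocrit, 0.05% parasitemia final), exposed to compound two generations (96 h, 37 C, 5% CO2).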
# Shiga inhibitor – A qHTS for Small Molecule Inhibitors of Shiga Toxin. Vero cells, Shiga toxin protein synthesis inhibition reporter. inhibition, % at 38.7 µM. 9.2% of 290,000 active; in the data active means inhibition mostly above about 28%, no sharp cut-off; inactive means mostly below about 43%; further: 0% is about no effect
# SARS PLP yeast – qHTS of Yeast-based Assay for SARS-CoV PLP; Potency, µM (series often up to 32.9 µM), without a hit: at the top dose activity, positive = growth rescue, actives largely listed as activators; S. cerevisiae expressing SARS-CoV PLpro, growth rescue; 0.19% of 330,000 active; calls by dose curve; further: potency means the concentration at half of the fitted maximal effect; 0% is about no effect; nearly all actives have a fitted effect of over 55% in size
# Starred values were filed as active, the others as inactive; i = inactive; ? = inconclusive; . = no result given; [ ] = another dose, or the depositor's remark. Unless noted, the call rests on the fitted dose curve; in most records, active means well fitted inhibition curve with a large enough effect; inconclusive means small, poorly fitted or top-dose-only effect, or another doubt; inactive means no such curve, though single readings can be large or run the other way.
SMILES,Cycloheximide cs,Pf growth 48h,NS1 function inh,Pf growth 96h,Shiga inhibitor,SARS PLP yeast
COc1cc(NC(=O)CSc2nc3cc(C)ccc3cc2C)c(C(=O)O)cc1OC,-4.6,14.0%,14.8%,9.28µM*,-3.5,25.3%
Cc1ccc(SCC(=O)Nc2ccc(N3CCN(C)CC3)c(F)c2)cc1,48.1*,53.4%,-7.4%,47.6%,89.8*,-8.6%
O=C(c1ccco1)N1CCN(Cc2cc(=O)c(OCc3c(F)cccc3Cl)co2)CC1,.,?,.,-23.6%,.,-1.2%
C=C1C=CS(=O)(=O)N(Cc2ccccc2)C1,-10.3,.,.,.,-14.2,.
CC(=O)Nc1ccc(S(=O)(=O)NCCc2ccc(F)cc2)cc1,3.4,5.3%,3.8%,?,-13.4,0.1%
CC(C)(C)n1nc2c(c1NC(=O)c1cc(Cl)ccc1[N+](=O)[O-])CS(=O)(=O)C2,-7.6,5.7%,6.4%,4.9%,-6.6,8.7%
CNC[C@@H](Cc1ccccc1)NC[C@@H](CC1CCCCC1)NCCCc1ccccc1,-10.1,?,-18.1%,?,-15.4,-3.7%
CCC1CCCCN1Cc1nc(Cc2ccccc2Cl)no1 (centres undefined),0.9,?,-5.4%,?,29.1,0.2%
CCc1nc(Nc2ccc3c(c2)OCO3)c2oc3ccccc3c2n1,12.5*,?,-23.8%,?,62.3*,1.6%
Cc1cc(NC(=O)COC(=O)c2cc(S(=O)(=O)N3CCOCC3)ccc2N2CCCCC2)no1,-2.6,.,-14.4%,?,2.9,-7.3%
CCOCCCNC(=O)c1ccccc1OC1CCN(S(C)(=O)=O)CC1,11.5*,16.8%,4.1%,0.3%,12.9,14.1%
CCN(Cc1cccs1)C(=O)CN1C(=O)NC(c2ccccc2)(c2ccccc2)C1=O,.,?,.,13.1µM*,.,-2.2%
CCCC[C@H]1C2=C3[C@@H](CC(C(=O)OC)=C[C@@H](C(=O)OC)[C@H]3C(C)(C)C2=O)n2c(=O)n(C)c(=O)n21,-2.1,.,.,.,4.8,.
CCCCCSc1cc(OC)c(CCN(C)C)cc1OC,19.5*,?,9.1%,11.7µM*,4.0,2.0%
COc1ccc(NC(C)=O)cc1NC(C)C(=O)Nc1ccc(F)c(F)c1F (centres undefined),-5.1,.,0.3%,38.8%,-24.1,6.8%
Cn1c(=O)n(C)c2cc(NC(=O)CSc3nc4ccccc4c(=O)[nH]3)ccc21,-2.0,-8.4%,-21.4%,186.1%,-3.1,-2.0%
COc1cccc(NC(=O)Nc2cccc(C(=O)O)c2)c1,25.9*,i,4.6%,?,47.1*,-0.7%
CC(=O)Nc1sc2c(c1C(c1cccc(Cl)c1)N1CCN(CCO)CC1)CCCC2 (centres undefined),-1.3,?,-4.5%,-25.4%,-5.2,0.3%
CCC(=O)N1CCc2cc(Br)cc(S(=O)(=O)CC(=O)OC)c21,9.9,?,5.5%,14.7µM*,16.8,-1.2%
COc1cc(O)c(C(CCN2CCCCC2)c2ccc(N(C)C)cc2)c(OC)c1 (centres undefined),-8.7,1.31µM*,-3.2%,0.828µM*,-0.6,-3.2%
COCCN(Cc1nc(-c2ccc(-c3ccccc3)cc2)oc1C)C(C)C,31.0*,154.0%,-25.3%,?,38.2*,10.1%
O=C1CC[C@@H](C(=O)N[C@@H](Cc2cnc[nH]2)C(=O)N[C@@H](Cc2c[nH]c3ccccc23)C(=O)N[C@@H](CO)C(=O)N[C@@H](Cc2ccc(O)cc2)C(=O)O)N1,19.8,.,.,.,-1.7,.
Cc1ccccc1CSc1nnc(-c2ccncc2)o1,13.1*,-22.2%,-32.0%,29.0%,39.1,-0.8%
Cc1occc1-c1nnc(SCC(=O)NC2CC2)n1C,-5.6,35.4%,9.5%,?,13.2,-1.8%
O=C(Nc1ccc(N2CCN(C(=O)c3ccccc3)CC2)c(Cl)c1)c1ccco1,-2.8,8.28µM*,-37.2%,-21.7%,-9.3,-8.4%
CCOC(=O)C1CCCN(C(=O)c2cn(C)c3ccc(S(=O)(=O)N(C)C)cc3c2=O)C1 (centres undefined),-4.1,.,10.1%,0.928µM*,-2.8,-1.6%
Cc1ccc(N(C(=O)c2csnn2)C(C(=O)NC2CCCCC2)c2ccco2)cc1 (centres undefined),-2.1,?,13.9%,23.4%,-2.6,9.3%
